Screens: PubChem BioAssay, Broad Institute
PglD inh: PglD (C. jejuni) enzyme inhibition | purified PglD enzyme, DTNB colorimetric CoA detection | inhibition, % at 12.5 µM | AID 602405 | hit rate 0.098% among 360,000; in the data active = inhibition above about 16%, passing the limit was not always enough
ARNT TACC3 PPI: ARNT/TACC3 interaction disruption; Q9Y6A5; AlphaScreen His-ARNT PAS-B/GST-TACC3 binding, luminescence; TACC3 fragment carries E629A point mutation; inhibition, % at 9.99 µM; hit rate 0.66% among 390,000;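 active = mean inhibition of replicates at least 50% and at least half of replicates each reaching 50%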
C2C12 statin: protects C2C12 myotubes from simvastatin toxicity; ATP luminescence, 48 h; scaled: DMSO 0, geranylgeraniol control 100; rescue of ATP level, % at 7.49 µM; hit rate 0.78% among 330,000;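 active = mean ATP rescue above about 67%, or every replicate alone reaching that limit, limit read from the data, passing the limit was not always enough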;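 note: myotubes were challenged with 10 µM simvastatin during compound exposure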
F508del corr: CFTR F508del correction in bronchial cells; activity (quench increase), % at 7.58 µM; AID 720511; hit rate 0.36% among 350,000; CFBE cells, YFP halide quenching; stimulated with forskolin plus potentiator P3; % fluorescence drop versus neutral controls;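 active = mean added fluorescence quench of at least 8% versus neutral control, with both replicates also reaching 8%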;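 note: cells transiently co-express mutant CFTR-F508del with the halide-sensitive YFP; corrector assay measuring rescue of mutant channel to the surface after 24 h compound exposure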
Hits are given with their value. This is a sample that favours compounds with a hit; in the whole collection about 1.4% have one here.

Screening O=C(N[C@@H]1CC[C@@H](CCn2cc(-c3ccccc3)nn2)O[C@H]1CO)c1cnccn1 returned PglD inh inactive, ARNT TACC3 PPI inactive, C2C12 statin inactive and F508del corr inactive.
`Oc1ccc(Cl)cc1C1=NNC(c2cccs2)C1` (configuration not stated) gave PglD inh inactive, ARNT TACC3 PPI inactive, C2C12 statin 148.6 and F508del corr inactive.
Cn1ncc(Cl)c1C(=O)Nc1cccnc1 was read as PglD inh inactive, ARNT TACC3 PPI inactive and C2C12 statin 101.1.
Screening C[C@H]1CN([C@@H](C)CO)C(=O)c2cccc(NC(=O)Nc3cccc4ccccc34)c2O[C@H]1CN(C)C(=O)Nc1ccccc1 returned PglD inh inactive, ARNT TACC3 PPI inactive, C2C12 statin inactive and F508del corr inactive.
For O=C1NN=C(c2ccc(Cl)cc2)CC1c1cccc(Cl)c1 (configuration not stated) the results were PglD inh inactive, ARNT TACC3 PPI inactive and C2C12 statin 137.
`C[C@@H]1CCCCO[C@H](CN(C)Cc2ccc3c(c2)OCO3)[C@H](C)CN([C@H](C)CO)C(=O)c2cc(NC(=O)Nc3cccc4ccccc34)ccc2O1` gave PglD inh inactive, ARNT TACC3 PPI inactive, C2C12 statin inactive and F508del corr inactive.
Screening COc1ccc(-c2cnc(N)n2C)cc1 returned PglD inh inactive, ARNT TACC3 PPI 69.1, C2C12 statin inactive and F508del corr inactive.
For CS(=O)(=O)c1cccc(-c2nnc(NC(=O)c3ccc(S(=O)(=O)N4CCCC4)cc3)o2)c1 the results were PglD inh inactive, ARNT TACC3 PPI 56.3, C2C12 statin inactive and F508del corr inactive.
For C[C@@H]1CCCCO[C@H](CN(C)C(=O)NC2CCCCC2)[C@H](C)CN([C@@H](C)CO)C(=O)c2cc(NC(=O)c3ccccc3)ccc2O1 the results were PglD inh inactive, ARNT TACC3 PPI inactive and F508del corr inactive.
Screening CCCCCCOC(=O)Cc1c(C)nc(N)[nH]c1=O returned PglD inh inactive, ARNT TACC3 PPI inactive, C2C12 statin inactive and F508del corr inactive.
For Cc1cccc(C)c1-n1c(C)cc(/C=N\Nc2ccc([N+](=O)[O-])cn2)c1C the results were PglD inh inactive, ARNT TACC3 PPI inactive and C2C12 statin 163.
`COc1ccc(OC)c(NC(=O)COC(=O)C2CCN(C(=O)c3ccc(Cl)cc3)CC2)c1` gave ARNT TACC3 PPI inactive and F508del corr inactive.
CCOc1ccc(N(CC(=O)NCCSc2ccccn2)S(C)(=O)=O)cc1 was read as PglD inh inactive, ARNT TACC3 PPI inactive and C2C12 statin inactive.
COc1cc(OC)cc(C(=O)NNC(=S)NC(=O)c2cccnc2)c1 was read as PglD inh inactive, ARNT TACC3 PPI inactive, C2C12 statin inactive and F508del corr inactive.
`O=C(NCc1ccncc1)c1cccc(S(=O)(=O)NCc2ccccc2)c1` gave PglD inh inactive, ARNT TACC3 PPI inactive, C2C12 statin inactive and F508del corr inactive.
`C[C@@H]1CCCCO[C@H](CN(C)Cc2ccncc2)[C@H](C)CN([C@@H](C)CO)C(=O)c2cc(NC(=O)Nc3ccc(F)cc3)ccc2O1` gave PglD inh inactive, ARNT TACC3 PPI inactive, C2C12 statin inactive and F508del corr inactive.
For COc1ccc2c(c1)[nH]c1c(=O)n(/N=C/c3ccc(OC)c(CN4CCCC4)c3)cnc12 the results were PglD inh inactive, ARNT TACC3 PPI inactive and F508del corr 9.2.
For Cc1ccc(S(=O)(=O)NCCCn2ccnc2)cc1 the results were ARNT TACC3 PPI inactive and F508del corr inactive.
`Cc1ccsc1/C=N/Nc1nc(=O)[nH]nc1C` gave ARNT TACC3 PPI 63.7 and F508del corr inactive.
`COc1ccc(NC(=O)Nc2ccc3c(c2)CC(=O)N([C@H](C)CO)C[C@H](C)[C@@H](CN(C)S(=O)(=O)c2cccs2)O3)cc1` gave PglD inh inactive, C2C12 statin inactive and F508del corr inactive.
`C[C@@H]1CN([C@H](C)CO)C(=O)c2cc(C#CCN(C)C)cnc2O[C@@H]1CN(C)C(=O)c1ccc2c(c1)OCO2` gave PglD inh inactive, ARNT TACC3 PPI inactive, C2C12 statin inactive and F508del corr inactive.
`Cc1ccc(NC(=S)N(CCN(C)C)Cc2cc3cccc(C)c3[nH]c2=O)cc1` gave PglD inh inactive, ARNT TACC3 PPI inactive and C2C12 statin 114.
Nc1cc(C(=O)O)c(N)c2c1C(=O)c1ccccc1C2=O was read as ARNT TACC3 PPI 55.
For COCc1cn(CC[C@@H]2CC[C@H](NC(=O)c3ccccc3)[C@@H](CO)O2)nn1 the results were PglD inh inactive, ARNT TACC3 PPI inactive, C2C12 statin inactive and F508del corr inactive.
